Reference: PubChem BioAssay
The source made the active and inactive calls.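 How the source made its calls, unless noted: active means inhibition above 20% together with a positive visual image hit; inconclusive means visual image hit but inhibition not above 20%; inactive means no visual image hit.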

What was measured:
[1] = inhibitors of TNFa-induced NFkB p65 translocation, primary screen, imaging, HUVEC, MLSMR starter and 10KST1 sets (AID 438); details: HUVEC TNFa-induced p65 nuclear translocation; cell count: measured here: nuclei count (cytotoxicity indicator), at 2.08 µM; inhibition: at 2 µM, stronger effect = higher value, 0% TNFa-plus-vehicle, 100% no-TNFa wells;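 further: compound added about 3h40 before a 20 min TNFalpha stimulation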;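 on inhibition: signal is the nuclear over cytoplasmic p65 intensity ratio per well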
[2] = inhibitors of mutant huntingtin aggregation, primary screen, imaging, exon1htt(103Q)mCFP cells, high-content imaging (AID 483;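 active means visual image review flags a hit and inhibition of aggregation exceeds 20%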;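 further: compound exposure lasted 3 days before fixation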;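 on nuclei count: percent of the per-plate median nuclei count of sample wells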); details: exon1htt(103Q)mCFP cell line, aggregate imaging, at 2 µM; inhibition of aggregation: stronger effect = higher value; nuclei count: measured here: cell count, toxicity
[3] = inhibitors of E-selectin induction by TNFa, primary screen, imaging, HUVEC, immunofluorescence, MLSMR starter and 10KST1 sets (AID 487;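 active means visually confirmed hit in the image check and inhibition above 20%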;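 on inhibition: signal is fraction of cell area covered by stained E-selectin grains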;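 on nuclei count: 100% = median nuclei count of all wells on the same plate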); details: HUVEC TNFalpha-induced E-selectin immunofluorescence imaging, at 2 µM; inhibition: stronger effect = higher value; nuclei count: measured here: cell number, toxicity
[4] = molecular target: Voltage-gated potassium channel subunit beta-2 (Rattus norvegicus) (UniProt P62483); assay: KvBeta enzyme negative modulators, primary screen, biochemical, NADPH fluorescence (AID 622;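 active means fluorescence slope higher than the sample average by over 3 SD, cut at about -0.22 in these data, passing the limit was not always enough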;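 further: slope of raw intensity against log time taken from 70 to 1610 s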); details: recombinant KvBeta, 4-cyanobenzaldehyde reduction, at 10 µM, stronger effect = higher value
Voltage-gated potassium channel subunit beta-2 (Rattus norvegicus), sequence (P62483 whole entry, looked up): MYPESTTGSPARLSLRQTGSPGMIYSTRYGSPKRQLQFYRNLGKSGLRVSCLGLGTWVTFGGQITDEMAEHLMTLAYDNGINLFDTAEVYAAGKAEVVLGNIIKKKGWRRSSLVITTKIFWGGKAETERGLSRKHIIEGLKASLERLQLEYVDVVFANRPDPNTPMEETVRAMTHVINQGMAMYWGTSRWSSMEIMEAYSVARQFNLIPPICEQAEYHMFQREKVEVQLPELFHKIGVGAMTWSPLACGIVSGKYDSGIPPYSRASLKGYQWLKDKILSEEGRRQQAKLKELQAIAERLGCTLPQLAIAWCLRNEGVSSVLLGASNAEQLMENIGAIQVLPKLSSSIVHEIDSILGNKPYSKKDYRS

[5] = molecular target: Voltage-gated potassium channel subunit beta-2 (Rattus norvegicus) (UniProt P62483); assay: KvBeta positive modulators, primary screen, biochemical, NADPH fluorescence (AID 623;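 active means NADPH fluorescence slope more negative than the mean of all samples by about 3 SD, 99.7% confidence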;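 further: fluorescence intensity change per second fitted from 20 to 320 s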); details: Recombinant KvBeta, NADPH fluorescence decrease slope, 10 min; at 10 µM; stronger effect = lower value
[6] = molecular target: Alpha-2C adrenergic receptor (Homo sapiens) (UniProt P18825); assay: modulators of alpha2C/GIRK thallium flux, primary screen, cell-based, HEK293 alpha2C/GIRK1/2 (AID 624;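 active means fluorescence slope after compound addition differing from the mean of all screened samples at 99.7% confidence, in either direction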;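 further: slope of fluorescence ratio to pre-addition baseline per second over 15 to 24 s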); details: thallium flux BTC fluorescence, at 10 µM, actives lie on both sides
Alpha-2C adrenergic receptor (Homo sapiens), sequence (P18825 whole entry, looked up): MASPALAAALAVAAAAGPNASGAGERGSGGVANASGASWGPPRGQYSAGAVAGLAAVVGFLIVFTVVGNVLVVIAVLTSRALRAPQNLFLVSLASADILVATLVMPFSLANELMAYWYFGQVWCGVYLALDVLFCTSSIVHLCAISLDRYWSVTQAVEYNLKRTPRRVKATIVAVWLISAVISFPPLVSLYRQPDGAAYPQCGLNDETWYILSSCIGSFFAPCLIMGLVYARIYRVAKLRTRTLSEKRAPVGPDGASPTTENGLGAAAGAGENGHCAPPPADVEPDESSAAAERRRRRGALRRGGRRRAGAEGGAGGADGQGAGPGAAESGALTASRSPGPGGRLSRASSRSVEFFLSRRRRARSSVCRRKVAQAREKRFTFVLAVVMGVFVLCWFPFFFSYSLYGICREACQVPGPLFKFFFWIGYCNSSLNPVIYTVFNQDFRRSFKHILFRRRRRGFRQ

[7] = inhibitors of Sendai virus-induced IRF3 signaling, primary screen, TLR/RLR signaling modifier project, cell-based, Sendai virus stimulus, luciferase, 10K MLSCN set (AID 602276;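 active means inhibition at or above 50% at 10 µM; inactive means inhibition below 50%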;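 further: firefly luciferase from ISG56 promoter only with Renilla not read in this screen; 0% = Sendai virus plus DMSO and 100% = medium plus DMSO without virus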); details: HEK293 RL24 IRF3 luciferase reporter, at 10 µM, stronger effect = higher value
[8] = inhibitors of poly I:C-induced TLR3 signaling, primary screen, cell-based, poly I:C stimulus, luciferase, 10K MLSCN set (AID 602277;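 active means inhibition of the reporter signal at or above 50%; inactive means inhibition below 50%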); details: HEK293-TLR3 RL24 IRF3 luciferase reporter, at 10 µM, stronger effect = higher value

Row | SMILES | cell count [1] | inhibition [1] | inhibition of aggregation [2] | nuclei count [2] [%] | inhibition [3] | nuclei count [3] [%] | fluorescence slope [4] | NADPH fluorescence slope [5] | slope [6] | inhibition [7] | inhibition [8]
1 | CC1(C)CC(=O)c2cnc(NC(=O)CCc3ccccc3)nc2C1 | 608 | -15.9% (inactive) | -15.3% (inactive) | 112 | -24.7% (inactive) | 119 | -0.365 (inactive) | 9.1e-06 (inactive) | 0.00293 (inactive) | 14.3% (inactive) | 33% (inactive)
2 | O=C(CC1CCS(=O)(=O)C1)Nc1ccc[nH]c1=O (centres undefined) | 475 | -4.7% (inactive) | -4.6% (inactive) | 63.8 | 42.5% (inactive) | 49 | -0.41 (inactive) | -6.4e-05 (inactive) | 0.0024 (inactive) | 16.2% (inactive) | 8.75% (inactive)
3 | COc1cc2c(cc1OC)CN(C(=O)CSc1nc3[nH]ncc3c(=O)n1-c1ccccc1)CC2 | 509 | -8.2% (inactive) | -8.9% (inactive) | 86.9 | -7.3% (inactive) | 87 | -0.492 (inactive) | -2.6e-05 (inactive) | 0.00737 (inactive) | 11% (inactive) | 23.1% (inactive)
4 | O=C(Nc1ccc(Cl)cc1C(=O)O)c1ccc2c(c1)C(=O)N(Cc1ccco1)C2=O | 366 | 0.3% (inactive) | -2.8% (inactive) | 105 | -34.4% (inactive) | 119 | -0.493 (inactive) | -4.3e-05 (inactive) | 0.00498 (inactive) | 23.5% (inactive) | 28.2% (inactive)
5 | COc1ccc(CCn2c(NCCCN3CCOCC3)nc3c2c(=O)[nH]c(=O)n3C)cc1 | 395 | 2.1% (inactive) | -5.3% (inactive) | 110 | -6.4% (inactive) | 99.3 | -0.539 (inactive) | 2.7e-05 (inactive) | 0.00501 (inactive) | -6.62% (inactive) | -4.13% (inactive)
6 | Cc1ccccc1C(=O)NC1CCN(Cc2nnnn2CCc2ccccc2)CC1 | 597 | -10.4% (inactive) | -10.6% (inactive) | 107 | 0.8% (inactive) | 102 | -0.491 (inactive) | -3.4e-05 (inactive) | 0.0062 (inactive) | 5.02% (inactive) | 33.8% (inactive)
7 | Cc1ccc(-c2cn3nc(C)c(C)nc3n2)cc1 | 778 | -23.3% (inactive) | -5.7% (inactive) | 119 | -35.5% (inactive) | 121 | -0.007 (active) | -3.4e-06 (inactive) | 0.00494 (inactive) | 20% (inactive) | 1.39% (inactive)
8 | CCCOc1ccccc1C1CC(=O)Nc2cc3c(cc21)OCCO3 (centres undefined) | 647 | 4.9% (inactive) | 6.6% (inactive) | 39.3 | 29.7% (inactive) | 97.2 | -0.628 (inactive) | -2e-05 (inactive) | 0.00236 (inactive) | -3.13% (inactive) | 78% (active)
9 | Cc1csc(SCc2nc3sc4c(c3c(=O)[nH]2)CCC4)n1 | 562 | 1.9% (inactive) | 0.1% (inactive) | 116 | -229% (inactive) | 171 | -0.553 (inactive) | -1.4e-05 (inactive) | 0.00536 (inactive) | 13% (inactive) | 1.21% (inactive)
10 | CCOC(=O)c1sc(Nc2nc3c(OC)cccc3s2)nc1C | 435 | 2.2% (inactive) | -20.1% (inactive) | 106 | -20.5% (inactive) | 101 | -0.351 (inactive) | 2.5e-05 (inactive) | 0.00775 (inactive) | -1.57% (inactive) | -60.9% (inactive)
11 | C=CCSC1=C(C#N)C(c2ccccc2C)CC(=O)N1 (centres undefined) | 556 | 2.1% (inactive) | -12.2% (inactive) | 94 | -48.8% (inactive) | 174 | -0.601 (inactive) | -1.1e-05 (inactive) | 0.00492 (inactive) | -5.91% (inactive) | -13.9% (inactive)
12 | CCc1ccc(NC(=O)c2cccnc2)cc1 | 337 | -3.8% (inactive) | 23.7% (inactive) | 88 | -14.1% (inactive) | 110 | -0.429 (inactive) | -2.2e-05 (inactive) | 0.00479 (inactive) | -27% (inactive) | -80.3% (inactive)
13 | C=CCNC(=O)CSc1nc2sc(C)c(C)c2c(=O)[nH]1 | 590 | -3.4% (inactive) | 13.2% (inactive) | 91.2 | 5.1% (inactive) | 112 | -0.556 (inactive) | -3.3e-05 (inactive) | 0.00731 (inactive) | 9.71% (inactive) | 21.7% (inactive)
14 | CC(C)(C)n1nnnc1C(c1ccccc1)N1CCc2ccccc2C1 (centres undefined) | 481 | 2.9% (inactive) | 16% (inactive) | 115 | 11.4% (inactive) | 110 | -0.48 (inactive) | -0.000258 (inactive) | 0.00496 (inactive) | 20.4% (inactive) | 30.1% (inactive)
